Assay results published in PubChem BioAssay AID1159580 (chemical genetic matrix, 2015).
Several values for one entry are separate records, joined by “and”; a condition that tells them apart may be missing. Equal entries are not always repeated. In all, about 5,500 compounds went through this assay and about 2,000 (36%) were called active. Not shown: some 18% with an inconclusive outcome. No stated cut-off is given here; in the data, active means normalized growth mostly below about 0.91 (no sharp cut-off); inconclusive means no clear call, values can overlap the other calls; inactive means mostly above about 0.92. The list shows a part of the results.

Experiment: chemical genetic growth profiling, strain panel (AID 1159580);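 further: tested at 20 µM; growth read once vehicle control cultures reached saturation at 30 °C; 1 = growth at the plate median or of vehicle wells; lower values mean less growth of the strain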
Settings: S. cerevisiae deletion strains, growth OD

Measured: normalized growth

O=C1O[C@H](C(O)CO)C(O)=C1O (some centres undefined)
inactive: locus YAL021C, strain ccr4, hits give low values 0.975 | locus YAL026C, strain drs2, hits give low values 0.974 | locus YAL030W, strain snc1, hits give low values 0.988 | locus YBL061C, strain skt5, hits give low values 0.984 | locus YBR009C, strain hhf1, hits give low values 0.992 | locus YBR021W, strain FUR4, hits give low values 0.976 | locus YBR023C, strain chs3, hits give low values 0.978 | locus YBR171W, strain sec66, hits give low values 0.983 | locus YBR229C, strain ROT2, hits give low values 0.991 | locus YBR231C, strain swc5, hits give low values 1.01 | locus YBR279W, strain paf1, hits give low values 0.986 | locus YCL011C, strain gbp2, hits give low values 0.989 | locus YCL016C, strain dcc1, hits give low values 0.986 | locus YCL029C, strain bik1, hits give low values 0.96 | locus YCL061C, strain MRC1, hits give low values 0.975 | locus YCL069W, strain vba3, hits give low values 0.997 | locus YCR088W, strain abp1, hits give low values 0.985 | locus YDL005C, strain med2, hits give low values 0.983 | locus YDL035C, strain GPR1, hits give low values 1.03 | locus YDL040C, strain nat1, hits give low values 0.987 | locus YDL074C, strain BRE1, hits give low values 0.997 | locus YDL101C, strain DUN1, hits give low values 0.993 | locus YDL185W, strain tfp1, hits give low values 0.973 | locus YDL192W, strain arf1, hits give low values 0.977 | locus YDR001C, strain nth1, hits give low values 0.99 | locus YDR069C, strain doa4, hits give low values 0.991 | locus YDR101C, strain arx1, hits give low values 0.954 | locus YDR137W, strain rgp1, hits give low values 0.971 | locus YDR159W, strain sac3, hits give low values 0.984 | locus YDR162C, strain NBP2, hits give low values 1.01 | locus YDR195W, strain ref2 0.991 | locus YDR297W, strain sur2, hits give low values 0.992 | locus YDR318W, strain mcm21, hits give low values 1 | locus YDR334W, strain swr1, hits give low values 0.979 | locus YDR335W, strain msn5, hits give low values 0.993 | locus YDR388W, hits give low values 0.977 | locus YDR392W, strain spt3, hits give low values 0.916 | locus YDR502C, strain sam2, hits give low values 0.996 | locus YEL003W, strain gim4, hits give low values 1 | locus YEL037C, strain rad23, hits give low values 0.988 | locus YEL061C, strain CIN8 (second series), hits give low values 0.989 | locus YEL061C, strain CIN8, hits give low values 1.02 | locus YER015W, strain faa2, hits give low values 0.971 | locus YER016W, strain bim1, hits give low values 0.997 | locus YER110C, hits give low values 0.974 | locus YER111C, strain swi4, hits give low values 0.983 | locus YER155C, strain BEM2 (second series), hits give low values 0.992 | locus YER155C, strain BEM2, hits give low values 0.976 | locus YER167W, strain BCK2, hits give low values 1 | locus YFR010W, strain ubp6, hits give low values 0.975 | locus YGL078C, strain dbp3, hits give low values 0.964 | locus YGL086W, strain mad1, hits give low values 0.957 | locus YGL167C, strain pmr1, hits give low values 0.984 | locus YGL173C, strain kem1, hits give low values 0.982 | locus YGL227W, strain vid30, hits give low values 0.992 | locus YGL240W, strain doc1, hits give low values 0.986 | locus YGL248W, strain PDE1, hits give low values 0.997 | locus YGL253W, strain hxk2, hits give low values 0.992 | locus YGR135W, strain pre9, hits give low values 1.01 | locus YGR229C, strain SMI1, hits give low values 1.01 | locus YGR252W, strain gcn5, hits give low values 1.06 | locus YHR013C, strain ard1, hits give low values 0.957 | locus YHR027C, strain rpn1, hits give low values 1.01 | locus YHR030C, strain SLT2, hits give low values 0.991 and 0.989 | locus YHR079C, strain IRE1 (second series), hits give low values 0.984 | locus YHR079C, strain IRE1, hits give low values 1 | locus YHR094C, strain hxt1, hits give low values 0.976 | locus YHR129C, strain ARP1, hits give low values 1 | locus YHR142W, strain chs7, hits give low values 0.979 | locus YHR200W, strain rpn10, hits give low values 0.982 | locus YIL066C, strain RNR3, hits give low values 0.987 | locus YIL073C, strain SPO22, hits give low values 0.997 | locus YIL125W, strain kgd1, hits give low values 0.967 | locus YIR030C, strain dcg1, hits give low values 0.978 | locus YJL092W, strain hpr5, hits give low values 0.988 | locus YJL095W, strain BCK1 (second series), hits give low values 0.991 | locus YJL095W, strain BCK1, hits give low values 1.02 and 0.983 | locus YJL115W, strain asf1, hits give low values 0.987 | locus YJL129C, strain trk1, hits give low values 0.992 | locus YJL134W, strain LCB3, hits give low values 0.987 | locus YJL154C, strain vps35, hits give low values 1 | locus YJL164C, strain tpk1, hits give low values 0.969 | locus YJL166W, strain qcr8, hits give low values 0.97 | locus YJL168C, strain set2, hits give low values 0.979 | locus YJL187C, strain SWE1 (second series), hits give low values 0.999 | locus YJL187C, strain SWE1, hits give low values 0.986 | locus YJR043C, strain POL32, hits give low values 0.999 | locus YJR066W, strain TOR1, hits give low values 0.943 | locus YKL009W, strain mrt4, hits give low values 1.01 | locus YKL068W, hits give low values 0.992 | locus YKL085W, strain MDH1 (second series), hits give low values 0.992 | locus YKL085W, strain MDH1, hits give low values 0.992 | locus YKL160W, strain elf1, hits give low values 0.971 | locus YKR001C, strain vps1, hits give low values 0.949 | locus YKR026C, strain gcn3, hits give low values 0.99 | locus YKR091W, strain srl3, hits give low values 0.986 | locus YLL001W, strain dnm1, hits give low values 0.987 | locus YLL026W, hits give low values 0.998 | locus YLL041C, strain sdh2, hits give low values 0.988 | locus YLR027C, strain aat2, hits give low values 0.99 | locus YLR039C, strain RIC1, hits give low values 1.03 | locus YLR058C, strain SHM2, hits give low values 1.01 | locus YLR102C, strain apc9, hits give low values 0.98 | locus YLR113W, strain HOG1, hits give low values 0.974 | locus YLR221C, strain rsa3, hits give low values 0.975 | locus YLR258W, strain gsy2, hits give low values 0.99 | locus YLR262C, strain YPT6 (second series), hits give low values 0.952 | locus YLR262C, strain YPT6, hits give low values 1.04 | locus YLR268W, strain sec22, hits give low values 0.933 | locus YLR320W, strain mms22, hits give low values 0.975 | locus YLR330W, strain CHS5, hits give low values 0.99 | locus YLR342W, strain FKS1 (second series), hits give low values 0.989 | locus YLR342W, strain FKS1, hits give low values 0.98 | locus YLR357W, strain rsc2, hits give low values 0.952 | locus YLR370C, strain arc18, hits give low values 0.986 | locus YLR371W, strain rom2, hits give low values 0.959 | locus YLR384C, strain iki3, hits give low values 0.971 | locus YLR418C, strain cdc73, hits give low values 1.02 | locus YML016C, strain PPZ1, hits give low values 0.958 | locus YML032C, strain rad52, hits give low values 1.02 | locus YML120C, strain ndi1, hits give low values 0.978 | locus YML124C, strain tub3, hits give low values 0.972 | locus YMR058W, strain fet3, hits give low values 0.99 | locus YMR078C, strain ctf18, hits give low values 0.961 | locus YMR125W, strain sto1, hits give low values 0.979 | locus YMR129W, hits give low values 0.996 | locus YMR205C, strain PFK2, hits give low values 0.963 | locus YMR223W, strain ubp8, hits give low values 0.982 | locus YMR231W, strain pep5, hits give low values 0.986 | locus YMR307W, strain GAS1, hits give low values 1.01 | locus YNL067W, strain RPL9B, hits give low values 1 | locus YNL071W, strain lat1, hits give low values 0.986 | locus YNL128W, strain TEP1, hits give low values 0.988 | locus YNL183C, strain NPR1, hits give low values 0.932 | locus YNL209W, strain ssb2, hits give low values 0.998 | locus YNL233W, strain BNI4, hits give low values 0.993 | locus YNL248C, strain rpa49, hits give low values 0.983 | locus YNL250W, strain rad50, hits give low values 0.962 | locus YNL271C, strain bni1, hits give low values 0.966 | locus YNL298W, strain CLA4, hits give low values 0.979 | locus YNL307C, strain MCK1, hits give low values 0.965 | locus YNL322C, strain KRE1 (second series), hits give low values 0.984 | locus YNL322C, strain KRE1, hits give low values 0.995 | locus YNR049C, strain mso1, hits give low values 0.986 | locus YNR052C, strain pop2, hits give low values 0.985 | locus YOL006C, strain TOP1, hits give low values 0.979 | locus YOL012C, strain htz1 1.07 | locus YOL147C, strain pex11, hits give low values 0.982 | locus YOR001W, strain rrp6, hits give low values 0.989 | locus YOR061W, strain CKA2, hits give low values 0.992 | locus YOR069W, strain VPS5, hits give low values 0.991 | locus YOR070C, strain gyp1, hits give low values 0.989 | locus YOR080W, strain dia2, hits give low values 0.981 | locus YOR083W, strain WHI5, hits give low values 0.973 | locus YOR106W, strain vam3, hits give low values 0.962 | locus YOR136W, strain idh2, hits give low values 0.96 | locus YOR144C, strain elg1, hits give low values 0.974 | locus YOR184W, strain ser1, hits give low values 0.991 | locus YOR231W, strain MKK1, hits give low values 0.965 | locus YOR265W, strain rbl2, hits give low values 0.984 | locus YOR270C, strain vph1, hits give low values 0.987 | locus YOR290C, strain snf2, hits give low values 0.953 | locus YOR316C, strain cot1, hits give low values 0.976 | locus YPL051W, strain arl3, hits give low values 0.977 | locus YPL078C, strain atp4, hits give low values 0.979 | locus YPL106C, strain sse1, hits give low values 0.93 | locus YPL240C, strain hsp82, hits give low values 0.995 | locus YPL241C, strain CIN2, hits give low values 0.993 | locus YPL256C, strain CLN2, hits give low values 1 | locus YPR119W, strain clb2, hits give low values 0.976 | locus YPR141C, strain kar3, hits give low values 0.973 | locus YPR163C, strain tif3, hits give low values 0.975 | locus YPR167C, strain met16, hits give low values 0.998 | strain wtn01, hits give low values 0.932
